# The panel holds about 79,000 compounds, 15% with a hit somewhere; the sample as a whole holds those more often. A number with no mark means an inactive call. Calls of active or inactive are those of the source. No stated cut-off is given here; in the data, active means growth inhibition above about 70%; inactive means the rest.
# Tests used:
# [1] = NCI Yeast Anticancer Drug Screen. Data for the wt2 strain (AID 169);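 further: 0% = growth of vehicle-treated yeast cultures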; settings: S. cerevisiae wt2 strain growth inhibition, active compounds read high
# Method in brief: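 Inhibition of yeast growth was determined after compound treatment, normalised to controls receiving only vehicle.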
# [2] = NCI Yeast Anticancer Drug Screen. Data for the mlh1 strain (AID 171);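 further: 0% = growth of vehicle-treated control cultures of the same strain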; settings: S. cerevisiae mlh1 strain growth inhibition, active compounds read high
# Method in brief: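 Vehicle-normalised growth inhibition of a repair- or checkpoint-altered yeast strain following compound treatment.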
# [3] = NCI Yeast Anticancer Drug Screen. Data for the sgs1 strain (AID 173);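 further: 0% = growth of vehicle-only control cultures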; settings: S. cerevisiae sgs1 mutant, active compounds read high
# Method in brief: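 Screen format: yeast with repair or checkpoint alterations, compound exposure, growth read relative to vehicle.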
# [4] = NCI Yeast Anticancer Drug Screen. Data for the mlh1 rad18 strain (AID 175); settings: S. cerevisiae mlh1 rad18 strain growth inhibition, active compounds read high
# Method in brief: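 Vehicle-treated cultures served as the reference for growth inhibition in a yeast strain carrying DNA damage repair alterations exposed to each compound.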
# [5] = NCI Yeast Anticancer Drug Screen. Data for the rad52 strain (AID 147);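 further: 0% = growth of vehicle-treated control cultures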; settings: S. cerevisiae rad52 mutant growth inhibition, active compounds read high
# Method in brief: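 Vehicle-treated cultures served as the reference for growth inhibition of compound-exposed yeast bearing a DNA repair mutation.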
# [6] = NCI Yeast Anticancer Drug Screen. Data for the wt1 strain (AID 149);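 further: 0% = growth of vehicle-treated wt1 cultures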; settings: S. cerevisiae wt1 strain (SPY 50644) growth inhibition, active compounds read high
# Method in brief: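 wt1 strain grown with compound or vehicle; inhibition taken from the growth difference.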
# [7] = NCI Yeast Anticancer Drug Screen. Data for the rad50EPP+ strain (AID 151);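 further: 0% = growth of vehicle-treated control cultures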; settings: S. cerevisiae rad50 mutant strain, active compounds read high
# Method in brief: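 In this screen, rad50EPP+ yeast were exposed to compounds. Growth inhibition was scored against vehicle-treated controls.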
# [8] = NCI Yeast Anticancer Drug Screen. Data for the mgt1 strain (AID 153); settings: S. cerevisiae mgt1 mutant growth inhibition, active compounds read high
# Method in brief: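 mgt1 strain exposed; growth vs vehicle control recorded as inhibition.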
# [9] = NCI Yeast Anticancer Drug Screen. Data for the rad50 strain (AID 155);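 further: 0% = growth of vehicle-only cultures of the same strain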; settings: S. cerevisiae rad50 strain growth inhibition, active compounds read high
# Method in brief: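 DNA repair mutant yeast, compound exposure, growth read-out; inhibition is taken relative to vehicle.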
# [10] = NCI Yeast Anticancer Drug Screen. Data for the mec2-1 strain (AID 157); settings: S. cerevisiae mec2-1 strain, active compounds read high
# Method in brief: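 Vehicle-treated cultures served as reference for growth inhibition of compound-exposed mec2-1 yeast.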
# [11] = NCI Yeast Anticancer Drug Screen. Data for the rad14 strain (AID 159);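 further: 0% = growth of vehicle-treated control cultures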; settings: S. cerevisiae rad14 strain growth inhibition, active compounds read high
# Method in brief: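 DNA repair-defective yeast, compound-exposed; % growth inhibition derived by comparison with vehicle-treated controls.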
# [12] = NCI Yeast Anticancer Drug Screen. Data for the sgs1 mgt1 strain (AID 161);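 further: 0% = growth of cultures given vehicle only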; settings: S. cerevisiae sgs1 mgt1 strain, active compounds read high
# Method in brief: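 Test agents were incubated with a DNA-repair-mutant yeast strain. Growth was then read and compared against vehicle-treated controls.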
# [13] = NCI Yeast Anticancer Drug Screen. Data for the CLN2oe strain (AID 163);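 further: 0% = growth of vehicle-only control cultures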; settings: S. cerevisiae CLN2oe strain, active compounds read high
# Method in brief: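 Inhibition relative to vehicle-treated yeast is reported. Cells: strain with genetic alteration in cell-cycle control, grown with compound.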
# [14] = NCI Yeast Anticancer Drug Screen. Data for the cln2 rad14 strain (AID 165);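 further: 0% = growth equal to vehicle treated cultures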; settings: S. cerevisiae cln2 rad14 strain, active compounds read high
# Method in brief: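 Each compound was tested on cln2 rad14 yeast. Inhibition of growth was calculated against vehicle-exposed controls.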
# [15] = NCI Yeast Anticancer Drug Screen. Data for the bub3 strain (AID 167); settings: S. cerevisiae bub3 mutant strain, active compounds read high
# Method in brief: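 In this screen, a yeast mutant lacking normal mitotic checkpoint function is challenged with compound. Relative growth versus vehicle gives the inhibition value.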
# [16] = NCI Yeast Anticancer Drug Screen. Data for the rad18 strain (AID 177); settings: S. cerevisiae rad18 mutant growth inhibition, active compounds read high
# Method in brief: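 Test articles were incubated with altered yeast defective in DNA damage repair. Results are given as inhibition of growth versus vehicle.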
# [17] = at 5.0 µM (retest, dose inferred, filed as 0.5)
# [18] = at 50.0 µM (retest, dose inferred, filed as 5.0)
compound,measurement,setting,value
COc1ccc(Br)c(C(=O)Sc2nnnn2-c2cccc(Cl)c2)c1,growth inhibition,[1]; at 1.2 µM,-11%
same,growth inhibition,[1]; at 3.7 µM,-15%
same,growth inhibition,[1]; at 11.0 µM,-35%
same,growth inhibition,[1]; at 33.0 µM,-8%
same,growth inhibition,[1]; at 100.0 µM,93% (active)
same,growth inhibition,[2]; at 1.2 µM,-14%
same,growth inhibition,[2]; at 3.7 µM,-21%
same,growth inhibition,[2]; at 11.0 µM,-25%
same,growth inhibition,[2]; at 33.0 µM,3%
same,growth inhibition,[2]; at 100.0 µM,92% (active)
same,growth inhibition,[3]; at 1.2 µM,2%
same,growth inhibition,[3]; at 3.7 µM,2%
same,growth inhibition,[3]; at 11.0 µM,11%
same,growth inhibition,[3]; at 33.0 µM,49%
same,growth inhibition,[3]; at 100.0 µM,94% (active)
same,growth inhibition,[4]; [17],47%
same,growth inhibition,[4]; [18],67%
same,growth inhibition,[4]; at 50.0 µM,85% (active)
O=CC=C(c1ccccc1)c1ccccc1,growth inhibition,[5]; at 1.2 µM,-2%
same,growth inhibition,[5]; at 3.7 µM,0%
same,growth inhibition,[5]; at 11.0 µM,-9%
same,growth inhibition,[5]; at 33.0 µM,8%
same,growth inhibition,[5]; at 100.0 µM,95% (active)
same,growth inhibition,[6]; at 1.2 µM,-3%
same,growth inhibition,[6]; at 3.7 µM,3%
same,growth inhibition,[6]; at 11.0 µM,-4%
same,growth inhibition,[6]; at 33.0 µM,10%
same,growth inhibition,[6]; at 100.0 µM,98% (active)
same,growth inhibition,[7]; at 1.2 µM,20%
same,growth inhibition,[7]; at 3.7 µM,18%
same,growth inhibition,[7]; at 11.0 µM,26%
same,growth inhibition,[7]; at 33.0 µM,43%
same,growth inhibition,[7]; at 100.0 µM,83% (active)
same,growth inhibition,[8]; at 1.2 µM,-10%
same,growth inhibition,[8]; at 3.7 µM,-6%
same,growth inhibition,[8]; at 11.0 µM,2%
same,growth inhibition,[8]; at 33.0 µM,10%
same,growth inhibition,[8]; at 100.0 µM,98% (active)
same,growth inhibition,[9]; at 1.2 µM,8%
same,growth inhibition,[9]; at 3.7 µM,5%
same,growth inhibition,[9]; [17],41%
same,growth inhibition,[9]; at 11.0 µM,4%
same,growth inhibition,[9]; at 33.0 µM,11%
same,growth inhibition,[9]; [18],86% (active)
same,growth inhibition,[9]; at 50.0 µM,39.6%
same,growth inhibition,[9]; at 100.0 µM,98% (active)
same,growth inhibition,[10]; at 1.2 µM,4%
same,growth inhibition,[10]; at 3.7 µM,0%
same,growth inhibition,[10]; [17],51%
same,growth inhibition,[10]; at 11.0 µM,0%
same,growth inhibition,[10]; at 33.0 µM,20%
same,growth inhibition,[10]; [18],93% (active)
same,growth inhibition,[10]; at 50.0 µM,-13.3%
same,growth inhibition,[10]; at 100.0 µM,98% (active)
same,growth inhibition,[11]; at 1.2 µM,7%
same,growth inhibition,[11]; at 3.7 µM,-2%
same,growth inhibition,[11]; at 11.0 µM,3%
same,growth inhibition,[11]; at 33.0 µM,10%
same,growth inhibition,[11]; at 100.0 µM,98% (active)
same,growth inhibition,[12]; [17],-9%
same,growth inhibition,[12]; [18],97% (active)
same,growth inhibition,[12]; at 50.0 µM,80% (active)
same,growth inhibition,[13]; at 1.2 µM,16%
same,growth inhibition,[13]; at 3.7 µM,5%
same,growth inhibition,[13]; at 11.0 µM,13%
same,growth inhibition,[13]; at 33.0 µM,20%
same,growth inhibition,[13]; at 100.0 µM,98% (active)
same,growth inhibition,[14]; [17],36%
same,growth inhibition,[14]; [18],99% (active)
same,growth inhibition,[14]; at 50.0 µM,39.1%
same,growth inhibition,[15]; at 1.2 µM,-11%
same,growth inhibition,[15]; at 3.7 µM,-13%
same,growth inhibition,[15]; [17],30%
same,growth inhibition,[15]; at 11.0 µM,-32%
same,growth inhibition,[15]; at 33.0 µM,-10%
same,growth inhibition,[15]; [18],98% (active)
same,growth inhibition,[15]; at 50.0 µM,40.6%
same,growth inhibition,[15]; at 100.0 µM,98% (active)
same,growth inhibition,[1]; at 1.2 µM,4%
same,growth inhibition,[1]; at 3.7 µM,9%
same,growth inhibition,[1]; at 11.0 µM,6%
same,growth inhibition,[1]; at 33.0 µM,22%
same,growth inhibition,[1]; at 100.0 µM,97% (active)
same,growth inhibition,[2]; at 1.2 µM,5%
same,growth inhibition,[2]; at 3.7 µM,10%
same,growth inhibition,[2]; at 11.0 µM,16%
same,growth inhibition,[2]; at 33.0 µM,19%
same,growth inhibition,[2]; at 100.0 µM,99% (active)
same,growth inhibition,[3]; at 1.2 µM,-3%
same,growth inhibition,[3]; at 3.7 µM,4%
same,growth inhibition,[3]; at 11.0 µM,11%
same,growth inhibition,[3]; at 33.0 µM,43%
same,growth inhibition,[3]; at 100.0 µM,99% (active)
same,growth inhibition,[4]; [17],16%
same,growth inhibition,[4]; [18],90% (active)
same,growth inhibition,[4]; at 50.0 µM,28.4%
Cc1cc2c(cc1C(=O)CCC(=O)O)CC1(C2)Cc2cc(C)c(C(=O)CCC(=O)O)cc2C1,growth inhibition,[5]; at 1.2 µM,3%
same,growth inhibition,[5]; at 3.7 µM,6%
same,growth inhibition,[5]; at 11.0 µM,11%
same,growth inhibition,[5]; at 33.0 µM,25%
same,growth inhibition,[5]; at 100.0 µM,47%
same,growth inhibition,[6]; at 1.2 µM,3%
same,growth inhibition,[6]; at 3.7 µM,4%
same,growth inhibition,[6]; at 11.0 µM,12%
same,growth inhibition,[6]; at 33.0 µM,21%
same,growth inhibition,[6]; at 100.0 µM,35%
same,growth inhibition,[7]; at 1.2 µM,1%
same,growth inhibition,[7]; at 3.7 µM,0%
same,growth inhibition,[7]; at 11.0 µM,8%
same,growth inhibition,[7]; at 33.0 µM,15%
same,growth inhibition,[7]; at 100.0 µM,30%
same,growth inhibition,[8]; at 1.2 µM,2%
same,growth inhibition,[8]; at 3.7 µM,6%
same,growth inhibition,[8]; at 11.0 µM,12%
same,growth inhibition,[8]; at 33.0 µM,36%
same,growth inhibition,[8]; at 100.0 µM,42%
same,growth inhibition,[9]; at 1.2 µM,3%
same,growth inhibition,[9]; at 3.7 µM,2%
same,growth inhibition,[9]; [17],13%
same,growth inhibition,[9]; at 11.0 µM,9%
same,growth inhibition,[9]; at 33.0 µM,21%
same,growth inhibition,[9]; [18],36%
same,growth inhibition,[9]; at 50.0 µM,56.5%
same,growth inhibition,[9]; at 100.0 µM,42%
same,growth inhibition,[10]; at 1.2 µM,-2%
same,growth inhibition,[10]; at 3.7 µM,1%
same,growth inhibition,[10]; [17],-4%
same,growth inhibition,[10]; at 11.0 µM,12%
same,growth inhibition,[10]; at 33.0 µM,26%
same,growth inhibition,[10]; [18],14%
same,growth inhibition,[10]; at 50.0 µM,31.5%
same,growth inhibition,[10]; at 100.0 µM,56%
same,growth inhibition,[11]; at 1.2 µM,-1%
same,growth inhibition,[11]; at 3.7 µM,2%
same,growth inhibition,[11]; at 11.0 µM,8%
same,growth inhibition,[11]; at 33.0 µM,22%
same,growth inhibition,[11]; at 100.0 µM,44%
same,growth inhibition,[12]; [17],-4%
same,growth inhibition,[12]; [18],29%
same,growth inhibition,[12]; at 50.0 µM,49.9%
same,growth inhibition,[13]; at 1.2 µM,-5%
same,growth inhibition,[13]; at 3.7 µM,2%
same,growth inhibition,[13]; at 11.0 µM,14%
same,growth inhibition,[13]; at 33.0 µM,27%
same,growth inhibition,[13]; at 100.0 µM,41%
same,growth inhibition,[14]; [17],16%
same,growth inhibition,[14]; [18],47%
same,growth inhibition,[14]; at 50.0 µM,38.4%
same,growth inhibition,[15]; at 1.2 µM,-4%
same,growth inhibition,[15]; at 3.7 µM,0%
same,growth inhibition,[15]; [17],13%
same,growth inhibition,[15]; at 11.0 µM,9%
same,growth inhibition,[15]; at 33.0 µM,17%
same,growth inhibition,[15]; [18],62%
same,growth inhibition,[15]; at 50.0 µM,54.8%
same,growth inhibition,[15]; at 100.0 µM,54%
same,growth inhibition,[1]; at 1.2 µM,0%
same,growth inhibition,[1]; at 3.7 µM,2%
same,growth inhibition,[1]; at 11.0 µM,10%
same,growth inhibition,[1]; at 33.0 µM,26%
same,growth inhibition,[1]; at 100.0 µM,46%
same,growth inhibition,[2]; at 1.2 µM,5%
same,growth inhibition,[2]; at 3.7 µM,5%
same,growth inhibition,[2]; at 11.0 µM,14%
same,growth inhibition,[2]; at 33.0 µM,27%
same,growth inhibition,[2]; at 100.0 µM,50%
same,growth inhibition,[3]; at 1.2 µM,2%
same,growth inhibition,[3]; at 3.7 µM,7%
same,growth inhibition,[3]; at 11.0 µM,14%
same,growth inhibition,[3]; at 33.0 µM,33%
same,growth inhibition,[3]; at 100.0 µM,69%
same,growth inhibition,[4]; [17],-1%
same,growth inhibition,[4]; [18],70% (active)
same,growth inhibition,[4]; at 50.0 µM,67.8%
same,growth inhibition,[16]; at 1.2 µM,1%
same,growth inhibition,[16]; at 3.7 µM,1%
same,growth inhibition,[16]; at 11.0 µM,-3%
same,growth inhibition,[16]; at 33.0 µM,22%
same,growth inhibition,[16]; at 100.0 µM,63%

# Reference: PubChem BioAssay (NCI)
